Drawing on PubChem BioAssay (NCI), this text covers growth inhibition for 21 molecules.

Molecules are shown by their SMILES. About 79,000 compounds went through this panel and 15% of them were active in at least one assay; those are over-represented in the sample as a whole. Unmarked numbers belong to inactive results. Calls of active or inactive are those of the source. Cut-off read from the data, not from the text of the source: active = growth inhibition above about 70%; inactive = the rest.

Assay [1] in a line: NCI Yeast Anticancer Drug Screen. Data for the rad50 strain (AID 155).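 Note: 0% = growth of vehicle-only cultures of the same strain.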 The settings on record: S. cerevisiae rad50 strain growth inhibition; at 50.0 µM; stronger effect = higher value. In outline: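 Yeast carrying a defined DNA repair defect were exposed to test compounds, and growth was compared with vehicle-treated controls to give percent inhibition.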
A short description of assay [2]: NCI Yeast Anticancer Drug Screen. Data for the mec2-1 strain (AID 157). The settings on record: S. cerevisiae mec2-1 strain, at 50.0 µM, stronger effect = higher value. An outline of the steps:
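Strain: mec2-1 (DNA repair/cell cycle alteration). Compound exposure, then growth measured; inhibition expressed relative to vehicle.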

Assay [3] in a line: NCI Yeast Anticancer Drug Screen. Data for the sgs1 mgt1 strain (AID 161).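 Note: 0% = growth of cultures given vehicle only.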 Conditions: S. cerevisiae sgs1 mgt1 strain, at 50.0 µM, stronger effect = higher value. An outline of the steps:
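Test agents were incubated with a DNA-repair-mutant yeast strain. Growth was then read and compared against vehicle-treated controls.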

Assay [4] in a line: NCI Yeast Anticancer Drug Screen. Data for the cln2 rad14 strain (AID 165).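 Note: 0% = growth equal to vehicle treated cultures.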 The settings on record: S. cerevisiae cln2 rad14 strain, at 50.0 µM, stronger effect = higher value. An outline of the steps: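 Compounds are applied to the cln2 rad14 yeast strain, and growth is then compared with that of vehicle-treated cultures to give inhibition.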
Assay [5] can be described thus: NCI Yeast Anticancer Drug Screen. Data for the bub3 strain (AID 167). The settings on record: S. cerevisiae bub3 mutant strain, at 50.0 µM, stronger effect = higher value. In outline:
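Compounds were applied to a genetically altered yeast strain carrying a cell-cycle control defect. Growth inhibition was scored against vehicle-treated controls.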

Assay [6] in a line: NCI Yeast Anticancer Drug Screen. Data for the mlh1 rad18 strain (AID 175). The settings on record: S. cerevisiae mlh1 rad18 strain growth inhibition; at 50.0 µM; stronger effect = higher value. An outline of the steps:
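Read-out is yeast growth inhibition, calculated against vehicle-only controls. The compound was applied to a strain engineered with DNA damage repair alterations.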

As for `CC(=O)Oc1ccccc1C(=O)OC(=O)c1ccccc1OC(C)=O`, the growth inhibition in assay [1] is 5.3%; in assay [2], -10.2%; in assay [3], -1.7%; in assay [4] it was -9.85%; in assay [5] it was 0%; in assay [6] it was 6.75%.
For `CC(C)OC(CCCl)c1ccc(Cl)cc1` (stereo unspecified), the growth inhibition is -7% in assay [1]; -9.2% in assay [2]; -22.1% in assay [3]; 7.2% in assay [4]; -37.6% in assay [5]; -2.25% in assay [6].
In the case of `COc1ccc(/C=N\N2CN(C(CC(N)=O)C(=O)O)C(O)(CCl)N=C2N)cc1OC` (stereo unspecified), the growth inhibition in assay [1] was 9.1%; in assay [2], -6.9%; in assay [3] it was 3.1%; in assay [4] it was -5.65%; in assay [5], 6.8%; in assay [6], -0.1%.
Regarding `CC(=O)NCC1OCC2OC(C)(C)OC12` (stereo unspecified), the growth inhibition in assay [1] was 3.35%; in assay [2] it was -5%; in assay [3] it was -11.7%; in assay [4], -73.8%; in assay [5], -12.1%; in assay [6], -8.8%.
Take `CC(=O)Oc1ccc(O)c(C(=O)O)c1`: the growth inhibition in assay [1] was 1.8%; in assay [2], -7.15%; in assay [3], -4.95%; in assay [4] it was -1.35%; in assay [5], 0.2%; in assay [6], 17.3%.
In the case of `S=C1SC(=Nc2ccccc2)C(=Nc2ccccc2)N1c1ccc2ccccc2c1`, the growth inhibition in assay [1] is 8.2%; in assay [2] it was 8.75%; in assay [3] it was 28.5%; in assay [4] it was 12.8%; in assay [5], 27.9%; in assay [6] it was 24.1%.
For `Nc1ccccc1C(=O)Nc1ccc(Cl)cc1C(=O)O`, the growth inhibition in assay [1] is -7%; in assay [2], -3%; in assay [3] it was -14.2%; in assay [4], -14.8%; in assay [5], 2.65%; in assay [6] it was -5.1%.
In the case of `Cc1ccc(CNC(=S)NC2CCCCC2)cc1C`, the growth inhibition in assay [1] is 87.6% (active); in assay [2], 96% (active); in assay [3] it was 94.2% (active); in assay [4] it was 83.5% (active); in assay [5] it was 90% (active); in assay [6], 96.3% (active).
For `C=C1C(=O)OC2C1CCC1(C)CC(Br)C(=O)C(C)C21` (stereo unspecified), the growth inhibition is 1.7% in assay [1]; -1.1% in assay [2]; 13.9% in assay [3]; 2.1% in assay [4]; -5.85% in assay [5]; -4.65% in assay [6].
Regarding `COc1ccc(-c2ccccc2)cc1NC(C)=O`, the growth inhibition in assay [1] is 9.8%; in assay [2], 15.2%; in assay [3] it was 6.75%; in assay [4], 20.9%; in assay [5], 14%; in assay [6] it was 16.5%.
For `O=[N+]([O-])c1ccccc1N/N=C/c1ccccc1`, the growth inhibition in assay [1] was -10.2%; in assay [2], 7.1%; in assay [3], 2.6%; in assay [4], -65.9%; in assay [5], 8.35%; in assay [6], 10.8%.
Take `CNc1ccc(OC)cc1S(=O)(=O)c1ccccc1[N+](=O)[O-]`: the growth inhibition in assay [1] is 2.25%; in assay [2], -35.4%; in assay [3], 35.6%; in assay [4] it was 18.7%; in assay [5], 4.75%; in assay [6], -22.2%.
For the molecule `Cc1cc([N+](=O)[O-])cc(C)c1N`, the growth inhibition in assay [1] is 1.6%; in assay [2] it was -11%; in assay [3], 3.3%; in assay [4], -15%; in assay [5], -4.5%; in assay [6], 7.15%.
Consider `Cc1nc(Nc2ccccc2)sc1C(=O)CC(=O)C(=O)NC12CC3CC(CC(C3)C1)C2`, for which the growth inhibition in assay [1] was 1.3%; in assay [2], 8.95%; in assay [3], 8.8%; in assay [4], -13.1%; in assay [5], 4.4%; in assay [6], -0.7%.
For the molecule `Cc1ccc(S(=O)(=O)OC(c2ccc(Cl)cc2)C(F)(F)F)cc1` (stereo unspecified), the growth inhibition in assay [1] is 7.55%; in assay [2], -22.6%; in assay [3], -0.55%; in assay [4], 21.9%; in assay [5] it was 3.45%; in assay [6], 17.8%.
For the molecule `Oc1ccccc1C=Nc1ccc(I)cc1.Oc1ccccc1C=Nc1ccc(I)cc1.[Co]`, the growth inhibition is 15.8% in assay [1]; 23.1% in assay [2]; 18.6% in assay [3]; 9.45% in assay [4]; 17.6% in assay [5]; 36.8% in assay [6].
For `COc1cc2c(cc1OC)C(NC(C)C)CCCC2` (stereo unspecified), the growth inhibition in assay [1] is -7.6%; in assay [2] it was 9.35%; in assay [3] it was -13.8%; in assay [4] it was -23.6%; in assay [5] it was -7.7%; in assay [6], -6.9%.
In the case of `O=C(Nc1ccccc1C(F)(F)F)Oc1ccc(Cl)cc1Cc1ccccc1`, the growth inhibition in assay [1] is 99.4% (active); in assay [2], 99.6% (active); in assay [3], 99.7% (active); in assay [4], 99.3% (active); in assay [5] it was 99.2% (active); in assay [6], 99.5% (active).
As for `C[P+]1(CCc2ccc(Cl)cc2)CC=CC1`, the growth inhibition in assay [1] is -4.15%; in assay [2], 5.2%; in assay [3] it was -2.9%; in assay [4], -18.9%; in assay [5] it was 0.2%; in assay [6], -3.95%.
`Cc1cc(C)c(C(CC(=O)O)C(CC(=O)O)c2c(C)cc(C)cc2C)c(C)c1` (stereo unspecified): the growth inhibition was -0.25% in assay [1]; 1.5% in assay [2]; -16.6% in assay [3]; -21.4% in assay [4]; -6.85% in assay [5]; 32.4% in assay [6].
Regarding `CC(C)=CCN(N=O)c1ncnc2nc[nH]c12`, the growth inhibition in assay [1] was -10.1%; in assay [2], 31.1%; in assay [3] it was -24.8%; in assay [4], -2.5%; in assay [5] it was 18.9%; in assay [6], 9.85%.
